# PMC4336329 (PLoS ONE, 2015)
# About 2,200 (0.71%) of roughly 310,000 compounds showed an effect of 50% or more. Effects have a minus sign here. The full list was thinned out, with strong results kept by preference.
# Target: human ether-à-go-go-related gene (hERG) potassium channel (human, UniProt Q12809)
# Test: primary screen, population patch clamp on CHO cells stably expressing hERG; higher = less effect of the substance
# Chain of human ether-à-go-go-related gene (hERG) potassium channel (Q12809 whole entry, looked up): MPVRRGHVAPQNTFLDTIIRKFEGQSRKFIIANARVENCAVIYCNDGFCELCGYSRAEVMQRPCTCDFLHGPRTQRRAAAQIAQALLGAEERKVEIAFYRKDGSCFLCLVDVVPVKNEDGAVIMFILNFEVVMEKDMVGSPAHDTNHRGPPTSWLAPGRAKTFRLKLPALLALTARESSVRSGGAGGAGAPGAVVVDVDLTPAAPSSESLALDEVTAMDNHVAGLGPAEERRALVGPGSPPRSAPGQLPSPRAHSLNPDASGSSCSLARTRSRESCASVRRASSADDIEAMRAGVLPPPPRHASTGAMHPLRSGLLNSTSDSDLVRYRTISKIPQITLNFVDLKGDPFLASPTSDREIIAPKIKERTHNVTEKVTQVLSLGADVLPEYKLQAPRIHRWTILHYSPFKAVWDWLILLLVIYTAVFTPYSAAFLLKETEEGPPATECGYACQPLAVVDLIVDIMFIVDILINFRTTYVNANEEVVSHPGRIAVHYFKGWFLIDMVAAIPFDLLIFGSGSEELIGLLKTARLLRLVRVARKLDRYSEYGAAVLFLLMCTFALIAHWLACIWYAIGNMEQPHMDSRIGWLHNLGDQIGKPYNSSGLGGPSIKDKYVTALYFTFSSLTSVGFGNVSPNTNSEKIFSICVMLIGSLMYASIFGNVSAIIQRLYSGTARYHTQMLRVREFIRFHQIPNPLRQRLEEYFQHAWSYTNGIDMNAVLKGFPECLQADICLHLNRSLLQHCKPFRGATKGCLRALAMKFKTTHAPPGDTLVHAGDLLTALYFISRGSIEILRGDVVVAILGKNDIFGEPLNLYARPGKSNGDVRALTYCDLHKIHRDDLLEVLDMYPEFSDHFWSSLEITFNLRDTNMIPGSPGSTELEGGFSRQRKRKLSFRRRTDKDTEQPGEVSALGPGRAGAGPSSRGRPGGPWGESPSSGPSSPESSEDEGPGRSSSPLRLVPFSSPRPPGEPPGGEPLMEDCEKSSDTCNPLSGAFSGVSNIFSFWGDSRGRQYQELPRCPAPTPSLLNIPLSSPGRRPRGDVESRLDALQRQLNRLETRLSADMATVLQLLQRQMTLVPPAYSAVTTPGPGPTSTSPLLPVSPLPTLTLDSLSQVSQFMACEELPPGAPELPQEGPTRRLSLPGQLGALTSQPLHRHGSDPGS
row,Compound,"hERG current change (%, negative = inhibition) at 1uM [%]"
1,COc1ccc(-c2cc(C3CCN(Cc4ccc([N+](=O)[O-])cc4)CC3)[nH]n2)cc1,-44.3
2,CN(C)C=O.Cc1cccc(-n2nnnc2SCC(=O)N(CC(C)C)c2c(N)n(CC(C)C)c(=O)[nH]c2=O)c1,4.9
3,CCc1ccc2nc(Nc3nc(COC)cc(=O)[nH]3)nc(C)c2c1,-64.8
4,C=CCn1c(COc2ccc(Cl)cc2)nnc1SCC(=O)c1c(N)n(C)c(=O)n(C)c1=O,10.5
5,Cc1oc(CN2CCOCC2)cc1C(=O)O,7.66
6,Cc1ccc2nc3c(cc(C(=O)NCCN4CCOCC4)c(=N)n3CCCN3CCOCC3)c(=O)n2c1,5.89
7,C/C(N)=C(/C#N)C(=O)CSc1nc2ccc(C)cc2[nH]1,11
8,OCCC1CN(Cc2ccc3nsnc3c2)CCN1CCc1ccccc1 (stereo not drawn),-73.7
9,CCOC(=O)c1c(CSc2ccccc2)n(C)c2cc(Br)c(O)c(CN(C)C)c12,-3.17
10,CCC1C(=O)C(C)(C)C(=O)OC1c1ccc([N+](=O)[O-])cc1 (stereo not drawn),9.82
11,COc1cccc(C(=O)C2CCCN(C/C=C/c3ccccc3OC)C2)c1 (stereo not drawn),-2.82
12,Cc1cc(N2CCN(c3nc4ccccc4s3)CC2)n2ncnc2n1,-74.9
13,COc1ccc(/C=C/CN2CCCC(CCC(=O)NCc3ccc(F)c(F)c3)C2)cc1 (stereo not drawn),-54.3
14,O=C(N/C(=C/c1cccc([N+](=O)[O-])c1)C(=O)N1CCCC1)c1ccccc1,-0.775
15,COc1ccc(C)cc1NC(=O)C(OC(=O)CNC(=O)c1ccc(Br)cc1)c1ccccc1 (stereo not drawn),11.1
16,COCCNC(=S)NC1CC2CCCC(C1)N2Cc1cccs1 (stereo not drawn),-1.25
17,Cc1ccc(S(=O)(=O)c2cc3c(=O)n4cccc(C)c4nc3n(CC3CCCO3)c2=N)cc1C (stereo not drawn),12.9
18,COc1ccc(C(C(O)C(=O)c2c[nH]c3ccccc23)N2CCN(c3ccccc3)CC2)cc1 (stereo not drawn),4.75
19,COc1cc2cc(CN(CCN3CCCC3)C(=O)Nc3ccc(F)cc3)c(=O)[nH]c2cc1OC,3.06
20,CS(=O)(=O)c1ccc(-n2nnc3ccccc32)c([N+](=O)[O-])c1,10.8
21,Cn1c(CSCc2ccccc2)nnc1SCC(=O)Nc1nccs1,-17.6
22,CCCCC(=O)N1CCCC(c2nc3c(nnn3Cc3cc(C)ccc3C)c(=O)[nH]2)C1 (stereo not drawn),3.86
23,c1ccc(CN2CCC(Nc3nc(-c4cccnc4)nc4ccccc34)CC2)cc1,-74.6
24,COc1ccc(C(=O)N2CCCN(C)CC2)cc1S(=O)(=O)N1CCCc2ccccc21,1.09
25,CSc1nc(-c2ccco2)cc(C(F)(F)F)c1C#N,12
26,Cc1ccc(N(CC(O)CN2CCCC2)S(=O)(=O)c2ccccc2)cc1 (stereo not drawn),-47.4
27,COc1ccc2[nH]c3c(NCCN(C(C)C)C(C)C)ncnc3c2c1,-71.9

row,Compound,"hERG current change (%, negative = inhibition) at 1uM [%]"
1,O=C(NCCc1ccccc1)c1ccc(Cl)nc1,18
2,COc1ccc2oc3cc(C)[n+]([O-])c(-c4ccc(Br)cc4)c3c2c1,4.46
3,COc1nc(N(C)S(=O)(=O)c2ccc(C)cc2)nc(C)c1Br,16.5
4,O=C(Nc1ccnn1C1CCN(C2CCCC2)CC1)c1ccccc1,13.3
5,COC(=O)C1CC(=O)N(c2ccc(C)cc2)C1 (stereo not drawn),4.3
6,Cc1cccc(OCC(=O)Nc2ccc(C(=O)NCC(C)C)cc2)c1,4.42
7,COc1cccc(CN2C(=NC(=O)C3CC3)SC3CS(=O)(=O)CC32)c1 (stereo not drawn),14.8
8,CCOC(=O)c1c(C)[nH]c(N=Nc2cccc(OC)c2)c1C,6.77
9,CC(=O)N1CCN(CCN=CC2=C(O)CC(c3ccco3)CC2=O)CC1 (stereo not drawn),2.39
10,CSc1ccc(C2CC(=O)Nc3nc(SC)[nH]c(=O)c32)cc1 (stereo not drawn),17
11,Cc1oc(-c2ccc(Cl)cc2)nc1CN1CCCC(C(=O)NCc2ccccn2)C1 (stereo not drawn),-44.2
12,Cl.O.O=C(c1ccc(F)cc1)C1CCN(CCn2c(=S)[nH]c3ccccc3c2=O)CC1,-77.7
13,Cc1[nH]c(C)c(S(=O)(=O)NCCc2ccc(S(N)(=O)=O)cc2)c1C(=O)N1CCCC1,12.3
14,CC1(C)CC(=O)C(C(c2cccnc2)C2C(=O)CC(C)(C)CC2=O)C(=O)C1,2.02
15,COc1ccc(-n2c(-c3ccc(Br)cc3)c[n+]3c2CCc2ccccc2-3)cc1.[Br-],-90.6
16,COc1ccc(/C=C(/NC(=O)c2ccccc2)C(=O)N2CCCCC2)cc1,6.93
17,Cc1ccc(N(CC(O)CN2CCOCC2)S(=O)(=O)c2ccc([N+](=O)[O-])cc2)cc1 (stereo not drawn),-49.1
18,O=C(/C=C/c1ccccc1)N1CCN(c2ccccn2)CC1,-3.17
19,COc1ccc2c(c1)c1c3n2CCN(C)C3=NCC1.Cl,-54.9
20,Cc1ccc(N(CC(O)CN2CCCCC2)S(=O)(=O)c2ccccc2)cc1 (stereo not drawn),-68.7
21,COc1cccc(Nc2ncc(C#N)c(N)n2)c1,12.9
22,O=C1CC2(CCN(C(=O)COc3ccc(Cl)cc3)CC2)Oc2ccccc21,-70.4
23,CCN1C(=O)C2(C(C(=O)c3ccc(C)o3)=C(O)C(=O)N2CCCN(C)C)c2ccccc21 (stereo not drawn),14
24,CCCOC(=O)c1ccc(NS(=O)(=O)c2cccs2)cc1,8.05
25,COc1ccc(Cn2c(-c3ccccc3)nc3c(c(=O)c4ccccc4n3C)c2=O)cc1,-7.94
26,COc1ccc(N2CCN(C(=O)c3ccc(C)cc3)CC2)c([N+](=O)[O-])c1,-29.7
27,CN1CCN(C(=O)/C(=C/c2ccc([N+](=O)[O-])cc2)NC(=O)c2ccccc2)CC1,-90.4
